From the antibiotic and cytotoxicity screens of Wong et al. (2023) come the findings set out here.

Molecules are shown by their SMILES. The whole screen tested about 39,000 compounds, of which about 3,300 (8.5%) were called active. This excerpt belongs to a sample that is enriched for actives.

In this test the test system is HepG2. As to the kind of experiment: cytotoxicity call (relative viability < 0.9). The settings on record: 10 µM.
As for `COc1ccc(NC(=O)Nc2cccc3c2O[C@H](CN(C)Cc2ccc(Oc4ccccc4)cc2)[C@H](C)CN([C@@H](C)CO)C3=O)cc1`, the cytotoxicity call was “inactive”.
The same measure for `C[C@@H]1CN([C@@H](C)CO)C(=O)Cc2cc(NC(=O)NC3CCCCC3)ccc2O[C@H]1CN(C)Cc1ccc(C(F)(F)F)cc1`: “inactive”; for `C[C@@H]1CCCCO[C@H](CN(C)Cc2ccccc2)[C@H](C)CN([C@H](C)CO)C(=O)c2cc(NC(=O)Cc3ccccc3)ccc2O1`: “inactive”.
The same measure for `C[C@@H]1CN([C@H](C)CO)C(=O)CCCn2nncc2CO[C@@H]1CN(C)C(=O)Nc1cccc2ccccc12`: “inactive”; for `COc1ccc(NC(=O)N(C)C[C@@H]2Oc3ncc(C#C[C@H](C)O)cc3C(=O)N([C@@H](C)CO)C[C@H]2C)cc1`: “inactive”.
`COc1cc2c(cc1OC)CN(C(=O)[C@H]1[C@@H]3C(=O)O[C@@H](c4ccccc4)[C@@H](c4ccccc4)N3[C@@H](c3ccccc3OCCO)[C@]13C(=O)Nc1ccc(C#CC4(O)CCCCCC4)cc13)CC2`: the cytotoxicity call is “inactive”.
The same measure for `C[C@H](CO)N1C[C@H](C)[C@@H](CN(C)Cc2ccc(C(F)(F)F)cc2)Oc2c(NS(=O)(=O)c3ccc(Cl)cc3)cccc2C1=O`: “inactive”; for `CO[C@H]1CN(C)C(=O)c2cc(NC(=O)Nc3ccccc3)ccc2OC[C@@H](C)N(C(=O)CN(C)C)C[C@@H]1C`: “inactive”.
The entry for `Cc1noc(C)c1S(=O)(=O)N(C)C[C@H]1Oc2ccc(NC(=O)C3CC3)cc2CC(=O)N([C@@H](C)CO)C[C@@H]1C` is “inactive”; for `FC(F)(F)Oc1ccccc1` it is “inactive”; for `C[C@@H]1CN([C@@H](C)CO)C(=O)Cc2cc(NC(=O)Cc3cn(C)c4ccccc34)ccc2O[C@H]1CN(C)Cc1ccc(Oc2ccccc2)cc1` it is “active”.
With `C[C@H](CO)N1C[C@H](C)[C@@H](CN(C)C(=O)Nc2cccc3ccccc23)Oc2c(NC(=O)c3nc4ccccc4s3)cccc2C1=O`, the cytotoxicity call was “active”.
The entry for `C[C@H](CO)N1C[C@H](C)[C@@H](CN(C)C(=O)c2ccccn2)Oc2cc(Br)ccc2S1(=O)=O` is “inactive”; for `CC(C)(C)S(=O)N1Cc2cc(C(=O)NCc3ccc(Oc4ccccc4)cc3)nc(-c3cccc(C#CCC4CCCC4)c3)c2[C@@H]1CCO` (stereo not given in full) it is “inactive”; for `C[C@H]1CN([C@@H](C)CO)C(=O)c2cccc(NC(=O)c3cnccn3)c2O[C@H]1CN(C)S(=O)(=O)c1ccc(Cl)cc1` it is “inactive”.
The same measure for `O=C(C[C@@H]1C[C@@H]2c3cc(NC(=O)NC4CCCC4)ccc3O[C@@H]2[C@H](CO)O1)NCc1ccc(-c2ccccc2)cc1`: “inactive”; for `COc1ccc(C#Cc2ccc3c(c2)O[C@@H](CN(C)C(=O)CN2CCOCC2)[C@H](C)CN([C@@H](C)CO)S3(=O)=O)cc1`: “inactive”; for `CC[C@H]1OC(=O)[C@H](C)[C@@H](O[C@H]2C[C@@](C)(OC)[C@@H](O)[C@H](C)O2)[C@@H](C)[C@@H](O[C@H]2O[C@H](C)C[C@H](N(C)C)[C@H]2O)[C@](C)(O)C[C@@H](C)C(=O)[C@H](C)[C@@H](O)[C@]1(C)O`: “inactive”.
The entry for `CC1(C)CCC2(C(=O)O)CCC3(C)C(=CCC4C5(C)CCC(O)C(C)(C)C5CCC43C)C2C1` (stereo not given) is “inactive”; for `C[C@H]1CN([C@@H](C)CO)C(=O)c2cccc(NS(=O)(=O)c3ccc(F)cc3)c2O[C@@H]1CN(C)S(=O)(=O)c1cccs1` it is “inactive”.
As for `COc1ccccc1-c1ccc2c(c1)O[C@@H](CN(C)S(=O)(=O)c1ccccc1)[C@@H](C)CN([C@@H](C)CO)S2(=O)=O`, the cytotoxicity call was “inactive”.
Regarding `C[C@@H]1CN([C@@H](C)CO)C(=O)CCCn2nncc2CO[C@H]1CN(C)Cc1ccc2c(c1)OCCN2C`, the cytotoxicity call was “inactive”.
The same measure for `COc1ccc(CN(C)C[C@@H]2OCCCC[C@@H](C)Oc3ccc(NC(=O)Nc4ccc(OC)cc4)cc3C(=O)N([C@H](C)CO)C[C@@H]2C)cc1`: “inactive”; for `C[C@@H]1CCCCO[C@H](CN(C)Cc2ccncc2)[C@@H](C)CN([C@@H](C)CO)C(=O)c2cc(NC(=O)CCC(F)(F)F)ccc2O1`: “inactive”.
Regarding `C[C@@H]1CCCCO[C@H](CN(C)Cc2ccc3c(c2)OCO3)[C@H](C)CN([C@H](C)CO)C(=O)c2cc(NS(=O)(=O)c3ccc(Cl)cc3)ccc2O1`, the cytotoxicity call was “inactive”.
In the case of `C[C@H](CO)N1C[C@H](C)[C@H](CN(C)Cc2ccc(C(=O)Nc3ccccc3N)cc2)Oc2ccc(NC(=O)NC3CCCCC3)cc2CC1=O`, the cytotoxicity call is “inactive”.
The same measure for `C[C@@H]1CN([C@H](C)CO)C(=O)CCCn2nncc2CO[C@@H]1CN(C)C(=O)CCCN(C)C`: “inactive”; for `CC(C)NC(=O)Nc1ccc2c(c1)C(=O)N([C@@H](C)CO)C[C@H](C)[C@@H](CN(C)S(=O)(=O)c1ccc(F)cc1)O2`: “inactive”.
The entry for `O=c1[nH]ncn1-c1ccccc1` is “inactive”.
The entry for `C[C@@H]1CN([C@H](C)CO)C(=O)c2cc(NC(=O)Cc3ccccc3)ccc2O[C@@H](C)CCCCO[C@@H]1CN(C)Cc1ccncc1` is “inactive”; for `C[C@H](CO)N1C[C@H](C)[C@@H](CN(C)Cc2ccc(Cl)c(Cl)c2)Oc2ccc(NC(=O)Nc3ccc4c(c3)OCO4)cc2CC1=O` it is “inactive”; for `CN(C)CCCCNC(=O)[C@@H]1C[C@@H]2C(=O)N[C@@H](CCCC[N+](C)(C)C)C(=O)N2[C@@H]1c1ccc(O)cc1` it is “inactive”.
`COc1ccc(CN(C)C[C@@H]2OCCCC[C@H](C)Oc3ccc(NC(=O)Nc4ccccc4)cc3C(=O)N([C@@H](C)CO)C[C@H]2C)cc1`: the cytotoxicity call was “inactive”.
The entry for `C[C@@H]1CN([C@@H](C)CO)C(=O)Cc2cc(NS(=O)(=O)c3ccc(F)cc3)ccc2O[C@@H]1CN(C)CC1CC1` is “inactive”; for `Cc1ccc(S(=O)(=O)N(C)C[C@@H]2OCCCC[C@@H](C)Oc3ccc(NS(=O)(=O)c4ccc(Cl)cc4)cc3C(=O)N([C@H](C)CO)C[C@@H]2C)cc1` it is “inactive”.
The same measure for `COc1ccc(S(=O)(=O)Nc2ccc3c(c2)C(=O)N([C@@H](C)CO)C[C@H](C)[C@@H](CN(C)C(=O)Nc2ccc(F)cc2)OCCCC[C@H](C)O3)cc1`: “active”; for `CNC[C@H]1Oc2ccc(NC(=O)Cn3cnnn3)cc2CC(=O)N([C@@H](C)CO)C[C@@H]1C`: “inactive”; for `C[C@@H]1CN([C@@H](C)CO)C(=O)c2cc(NC(=O)Nc3ccc(F)cc3)ccc2O[C@@H](C)CCCCO[C@@H]1CN(C)Cc1ccccc1`: “active”.
The entry for `COC(=O)CCCCCCC(=O)Nc1ccc(NC(=O)CCCC[P+](c2ccccc2)(c2ccccc2)c2ccccc2)cc1` is “inactive”; for `C[C@H]1CN([C@@H](C)CO)C(=O)Cc2cc(NC(=O)Nc3ccccc3)ccc2O[C@H]1CN(C)Cc1ccc(-c2ccccc2)cc1` it is “inactive”.
With `C[C@@H]1CCCCO[C@@H](CN(C)Cc2ccccc2)[C@@H](C)CN([C@H](C)CO)C(=O)c2cc(NS(=O)(=O)c3ccc(Cl)cc3)ccc2O1`, the cytotoxicity call was “inactive”.
Regarding `C[C@@H]1CC=CC[C@H](c2ccc3c(c2)OCO3)NC(=O)[C@@H](Cc2ccccc2)N(C)C(=O)c2ccccc2O1`, the cytotoxicity call was “active”.
The same measure for `C[C@H](O)C#Cc1ccc2c(c1)O[C@H](CN(C)C)[C@H](C)CN([C@H](C)CO)S2(=O)=O`: “inactive”.
Regarding `COc1ccc([C@@H]([C@H](Cc2ccccc2)OC(C)=O)N2C[C@@H](CC(=O)N(C)C)[C@@H]3C(=NO[C@H]3c3ccccc3)[C@@H]2Cc2ccccc2)cc1`, the cytotoxicity call was “inactive”.
The same measure for `CO[C@H]1CN(C)C(=O)c2ccc(NS(C)(=O)=O)cc2OC[C@H](C)N(C(=O)c2ccc3c(c2)OCO3)C[C@H]1C`: “inactive”; for `CC(C)NC(=O)Nc1ccc2c(c1)CC(=O)N([C@H](C)CO)C[C@H](C)[C@H](CN(C)S(=O)(=O)c1ccccc1)O2`: “inactive”.
The same measure for `C[C@H](NC(=O)[C@@H]1CCCC[C@H]1C(=O)O)c1ccccc1.C[C@H](NC(=O)[C@H]1CCCC[C@H]1C(=O)O)c1ccccc1`: “inactive”; for `CC(C)NC(=O)Nc1ccc2c(c1)C(=O)N([C@H](C)CO)C[C@@H](C)[C@H](CN(C)S(=O)(=O)c1ccccc1)O2`: “inactive”.
The same measure for `COC(=O)C1(C)CCCC2(C)c3ccc(O)c(C(C)C)c3CCC12` (stereo not given): “active”.
For `C[C@@H]1CCCCO[C@H](CN(C)Cc2ccccc2)[C@H](C)CN([C@H](C)CO)C(=O)c2cc(NS(=O)(=O)c3ccc(F)cc3)ccc2O1`, the cytotoxicity call is “inactive”.
For `Cc1noc(C)c1NC(=O)N[C@H]1C=C[C@@H](CC(=O)N2CCN(C)CC2)O[C@@H]1CO`, the cytotoxicity call is “inactive”.
The same measure for `O=C(N[C@H]1CC[C@H](CCn2cc(C3(O)CCCC3)nn2)O[C@@H]1CO)C1CCOCC1`: “inactive”; for `C[C@H](CO)N1C[C@H](C)[C@H](CN(C)C(=O)Nc2ccc3c(c2)OCO3)Oc2c(NC(=O)Nc3ccc(C(F)(F)F)cc3)cccc2C1=O`: “active”.
The same measure for `C[C@@H]1CN([C@@H](C)CO)C(=O)c2cccc(NC(=O)CCCCCC(=O)Nc3ccccc3N)c2O[C@@H]1CN(C)Cc1ccccc1`: “inactive”; for `C[C@H]1CN([C@@H](C)CO)S(=O)(=O)c2ccc(C3=CCCC3)cc2O[C@H]1CN(C)C(=O)Cc1ccncc1`: “inactive”.
The same measure for `C[C@H](CO)N1C[C@H](C)[C@@H](CN(C)Cc2ccc(C(F)(F)F)cc2)OCCCC[C@H](C)Oc2ccc(NC(=O)Nc3ccccc3)cc2C1=O`: “active”.
Regarding `CC(C)NC(=O)Nc1ccc2c(c1)CC(=O)N([C@@H](C)CO)C[C@@H](C)[C@H](CN(C)Cc1ccc(-c3ccccc3)cc1)O2`, the cytotoxicity call is “inactive”.
With `Nc1no[n+]([O-])c1-c1ccccc1`, the cytotoxicity call is “inactive”.
As to `Cc1noc(C)c1NC(=O)Nc1ccc2c(c1)CC(=O)N([C@@H](C)CO)C[C@H](C)[C@@H](CN(C)S(C)(=O)=O)O2`, the cytotoxicity call was “inactive”.
The entry for `COC(=O)c1c2oc(c1C(=O)OC)C(=O)N[C@H](Cc1ccccc1)Cn1cc(nn1)CNC(=O)[C@@H](Cc1ccccc1)NC(=O)N[C@@H](COC(=O)NCCCCCC(=O)NO)CC2` is “inactive”; for `CN(C)CCCOc1nn(Cc2ccccc2)c2ccccc12.Cl` it is “active”.
The entry for `CNCC(O)c1ccc(O)c(O)c1.O=C(O)C(O)C(O)C(=O)O` (stereo not given) is “active”; for `Cc1noc(C)c1NC(=O)N(C)C[C@H]1OCCCC[C@@H](C)Oc2ccc(NC(=O)NC3CCCCC3)cc2C(=O)N([C@H](C)CO)C[C@@H]1C` it is “active”; for `Cc1noc(C)c1NC(=O)N(C)C[C@H]1Oc2ccc(NC(=O)Nc3cccc4ccccc34)cc2CC(=O)N([C@@H](C)CO)C[C@H]1C` it is “inactive”.
The entry for `C[C@@H]1CN([C@@H](C)CO)C(=O)c2cc(NC(=O)C3CC3)ccc2O[C@@H]1CN(C)S(=O)(=O)c1cn(C)cn1` is “inactive”; for `C[C@H]1CCCCO[C@H](CN(C)C(=O)Nc2cccc3ccccc23)[C@@H](C)CN([C@@H](C)CO)C(=O)c2cc(NS(=O)(=O)c3cccs3)ccc2O1` it is “active”.
For the compound `COc1ccccc1S(=O)(=O)N(C)C[C@@H]1OCc2cn(nn2)CCCC(=O)N([C@H](C)CO)C[C@H]1C`, the cytotoxicity call is “inactive”.
Turning to `C[C@H](CO)N1C[C@H](C)[C@H](CN(C)C(=O)Nc2ccc3c(c2)OCO3)OCCCC[C@H](C)Oc2ccc(NC(=O)Nc3ccccc3)cc2C1=O`, the cytotoxicity call is “inactive”.
The same measure for `Cc1ccc(S(=O)(=O)N(C)C[C@@H]2Oc3c(NS(=O)(=O)c4cccs4)cccc3C(=O)N([C@H](C)CO)C[C@@H]2C)cc1`: “active”; for `C[C@@H]1CCCCO[C@H](CN(C)Cc2ccncc2)[C@H](C)CN([C@H](C)CO)C(=O)c2cc(NC(=O)Nc3ccc(C(F)(F)F)cc3)ccc2O1`: “active”.
